Experimental data from the supplement of paper PMC10849652.
Of roughly 8,800 targets only a part is listed; those with a hit were picked by preference. About 0.5% of all pairs of compound and target were hits.

What was measured:
Assay in all cases: log2 fold change, soluble protein after heating vs DMSO (PISA); higher = thermal stabilisation; K562 lysate, 10 uM; active = over 0.2 and 3.5 SD of the protein, either way, in both replicates (recomputed)
ibrutinib = compound: C=CC(=O)N1CCC[C@@H](n2nc(-c3ccc(Oc4ccccc4)cc3)c3c(N)ncnc32)C1 [ibrutinib]
In short: (§1)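 Thermal stability, expressed as log-two fold change relative to solvent controls, is given from duplicates. Crude K562 extract in PBS pH 7.4 with 1 mM MgCl2, at 1 mg/mL protein, was treated with 10 μM compound for 30 min and heated in aliquots for 3 min across 48°C-58°C. After pooling, adjustment to 0.5% NP-40 at 4°C and centrifugation at 21,000xg for 90 min, supernatant protein was measured by TMTpro 16plex LC-MS/MS with channel sums equalised.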

[1] = compound: CC(=O)c1cnc2ccc(-c3cc(Cl)c(O)c(Cl)c3)nc2c1N[C@H]1CC[C@H](CN(C)C)CC1
In short: as §1

ralimetinib = compound: CC(C)(C)Cn1c(N)nc2ccc(-c3[nH]c(C(C)(C)C)nc3-c3ccc(F)cc3)nc21 [ralimetinib]
In short: as §1

[2] = compound: CC(C)(O)CC(=O)NCCn1ccc2ncnc(Nc3ccc(Oc4cccc(C(F)(F)F)c4)c(Cl)c3)c21
In short: as §1

[3] = compound: CC(C)C1=C2N=C(C=C(N2N=C1)NCC3=CC=CC=C3)NCCCCCCN
In short: as §1

[4] = compound: CC1=C(C(CC(=O)N1)C2=CC=C(C=C2)C(F)(F)F)C(=O)NC3=C(C=C4C(=C3)C=NN4)F
In short: as §1

[5] = compound: CC1=C(C2=C(C=C1)C(=O)C3=CC=CC=C3N2CCCN)C
In short: as §1

[6] = compound: CC1=C(C=C(C=C1)NC(=O)C2=CC(=CC=C2)C(C)(C)C#N)NC3=CC4=C(C=C3)N=CN(C4=O)C
In short: as §1

[7] = compound: CC1=C(C=C(C=C1)NC(=O)C2=CC(=CC=C2)N(C)C)NC(=O)C3=CC=C(C=C3)O
In short: as §1

[8] = compound: CC1=CC=C(C=C1)SC2=C3C=C(SC3=CN=C2)C(=O)N
In short: as §1

vemurafenib = compound: CCCS(=O)(=O)Nc1ccc(F)c(C(=O)c2c[nH]c3ncc(-c4ccc(Cl)cc4)cc23)c1F [vemurafenib]
In short: as §1

[9] = compound: CCCS(=O)(=O)Nc1ccc(F)c(C(=O)c2c[nH]c3ncc(Cl)cc23)c1F
In short: as §1

barasertib = compound: CCN(CCCOc1ccc2c(Nc3cc(CC(=O)Nc4cccc(F)c4)[nH]n3)ncnc2c1)CCOP(=O)(O)O [barasertib]
In short: as §1

[10] = compound: CC[C@@H]1C(=O)N(C)c2cnc(Nc3ccc(C(=O)NC4CCN(C)CC4)cc3OC)nc2N1C1CCCC1
In short: as §1

volasertib = compound: CC[C@@H]1C(=O)N(C)c2cnc(Nc3ccc(C(=O)N[C@H]4CC[C@H](N5CCN(CC6CC6)CC5)CC4)cc3OC)nc2N1C(C)C [volasertib]
In short: as §1

[11] = compound: CCn1c(C(=O)N(C2CC2)C2CC2)cc2c3c(ncn3C)c(Nc3cc(C)n(C)n3)nc21
In short: as §1

[12] = compound: CCn1cc(-c2ccnc3[nH]c(-c4cccc(CN(C)C)c4)cc23)c(-c2ccc(NC(=O)N(C)C)cc2)n1
In short: as §1

[13] = compound: CN1CCC(CNc2ccc3ncc(-c4cccc(OC(F)(F)F)c4)n3n2)CC1
In short: as §1

saracatinib = compound: CN1CCN(CCOc2cc(OC3CCOCC3)c3c(Nc4c(Cl)ccc5c4OCO5)ncnc3c2)CC1 [saracatinib]
In short: as §1

sotrastaurin = compound: CN1CCN(c2nc(C3=C(c4c[nH]c5ccccc45)C(=O)NC3=O)c3ccccc3n2)CC1 [sotrastaurin]
In short: as §1

Measured: log2 fold change

PAXBP1 (UniProt Q9Y5B6)
inactive: ibrutinib -0.004 | [1] 0.019 | ralimetinib 0.027 | [2] -0.015 | [3] 0.006 | [4] -0.024 | [5] 0.007 | [6] -0.007 | [7] 0.077 | [8] 0.032 | vemurafenib 0.072 | [9] 0.006 | barasertib 0.07 | [10] -0.008 | volasertib -0.058 | [11] 0.042 | [12] 0.043 | [13] 0.004 | saracatinib 0.02 | sotrastaurin 0.025

NFKBIE (UniProt O00221)
Sequence of UniProt O00221 (O00221 whole entry, looked up): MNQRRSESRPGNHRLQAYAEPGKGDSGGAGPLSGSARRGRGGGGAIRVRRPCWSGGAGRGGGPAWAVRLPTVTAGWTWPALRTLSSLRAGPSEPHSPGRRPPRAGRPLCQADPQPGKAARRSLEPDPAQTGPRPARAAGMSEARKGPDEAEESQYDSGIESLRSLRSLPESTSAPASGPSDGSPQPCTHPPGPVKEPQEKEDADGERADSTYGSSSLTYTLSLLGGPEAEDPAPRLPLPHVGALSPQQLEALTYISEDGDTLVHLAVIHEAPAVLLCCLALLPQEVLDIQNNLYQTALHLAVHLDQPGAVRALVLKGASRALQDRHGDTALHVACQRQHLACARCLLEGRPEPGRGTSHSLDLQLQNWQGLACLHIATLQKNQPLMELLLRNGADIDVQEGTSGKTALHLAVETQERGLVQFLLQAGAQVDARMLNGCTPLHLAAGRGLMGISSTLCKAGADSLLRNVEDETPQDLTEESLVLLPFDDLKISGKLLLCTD
inactive: ibrutinib -0.018 | [1] 0.054 | ralimetinib -0.008 | [2] -0.059 | [3] -0.05 | [4] 0.015 | [5] -0.044 | [6] 0.027 | [7] 0.05 | [8] 0.018 | vemurafenib 0.046 | [9] 0.051 | barasertib 0.174 | [10] 0.081 | volasertib -0.106 | [11] -0.024 | [12] -0.07 | [13] -0.045 | saracatinib -0.123 | sotrastaurin -0.025

OLA1 (UniProt Q9NTK5)
Sequence of UniProt Q9NTK5 (Q9NTK5 whole entry, looked up): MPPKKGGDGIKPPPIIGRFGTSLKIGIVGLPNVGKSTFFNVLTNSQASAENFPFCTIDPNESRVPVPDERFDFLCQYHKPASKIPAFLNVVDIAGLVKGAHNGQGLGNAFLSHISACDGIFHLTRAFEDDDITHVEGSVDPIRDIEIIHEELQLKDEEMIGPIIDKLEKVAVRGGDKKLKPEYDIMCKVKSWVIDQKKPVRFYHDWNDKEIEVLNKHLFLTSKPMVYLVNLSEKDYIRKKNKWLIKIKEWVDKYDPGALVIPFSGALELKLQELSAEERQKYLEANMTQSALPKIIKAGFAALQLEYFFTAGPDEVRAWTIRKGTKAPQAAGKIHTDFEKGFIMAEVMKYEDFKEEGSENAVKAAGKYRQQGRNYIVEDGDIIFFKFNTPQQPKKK
inactive: ibrutinib 0.009 | [1] -0.002 | ralimetinib 0.015 | [2] 0.03 | [3] 0.02 | [4] -0.023 | [5] 0.023 | [6] -0.004 | [7] 0.029 | [8] 0.014 | vemurafenib 0.025 | [9] 0.001 | barasertib 0.012 | [10] -0.047 | volasertib -0.029 | [11] 0.04 | [12] -0.135 | [13] 0.035 | saracatinib -0.003 | sotrastaurin 0.026

OCRL (UniProt Q01968)
Sequence of UniProt Q01968 (Q01968 whole entry, looked up): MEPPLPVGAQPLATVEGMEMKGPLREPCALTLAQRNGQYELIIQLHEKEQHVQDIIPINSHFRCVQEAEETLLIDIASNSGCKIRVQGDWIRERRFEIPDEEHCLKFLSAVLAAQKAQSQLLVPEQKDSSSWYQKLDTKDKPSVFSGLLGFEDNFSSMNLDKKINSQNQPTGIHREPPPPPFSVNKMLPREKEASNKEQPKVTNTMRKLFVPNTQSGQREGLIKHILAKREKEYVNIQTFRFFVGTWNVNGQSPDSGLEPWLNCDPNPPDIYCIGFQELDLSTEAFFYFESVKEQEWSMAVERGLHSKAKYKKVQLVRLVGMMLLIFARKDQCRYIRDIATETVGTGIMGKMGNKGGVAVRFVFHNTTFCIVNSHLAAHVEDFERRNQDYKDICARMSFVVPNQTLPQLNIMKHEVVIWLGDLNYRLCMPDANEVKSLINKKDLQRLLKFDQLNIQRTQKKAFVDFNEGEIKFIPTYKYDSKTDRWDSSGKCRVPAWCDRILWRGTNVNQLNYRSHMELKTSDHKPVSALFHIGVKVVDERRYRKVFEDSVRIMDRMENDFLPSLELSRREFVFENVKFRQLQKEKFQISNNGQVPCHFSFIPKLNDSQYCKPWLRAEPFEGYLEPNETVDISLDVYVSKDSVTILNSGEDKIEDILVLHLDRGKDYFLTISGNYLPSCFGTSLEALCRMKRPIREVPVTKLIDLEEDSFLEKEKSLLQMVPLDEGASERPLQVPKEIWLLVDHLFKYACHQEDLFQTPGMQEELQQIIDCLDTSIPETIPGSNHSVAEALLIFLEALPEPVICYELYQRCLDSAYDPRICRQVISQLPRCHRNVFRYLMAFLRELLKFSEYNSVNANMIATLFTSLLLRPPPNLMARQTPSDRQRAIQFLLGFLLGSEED
inactive: ibrutinib 0.051 | [1] -0.038 | ralimetinib -0.016 | [2] 0.016 | [3] 0.044 | [4] 0.013 | [5] 0.036 | [6] 0.022 | [7] -0.002 | [8] 0.033 | vemurafenib 0.168 | [9] 0.014 | barasertib 0.04 | [10] 0.018 | volasertib -0.057 | [11] -0.032 | [12] -0.074 | [13] 0.049 | saracatinib 0.027 | sotrastaurin 0.019

NBN (UniProt O60934)
inactive: ibrutinib 0.016 | [1] -0.003 | ralimetinib 0.014 | [2] 0.01 | [3] -0.016 | [4] -0.007 | [5] -0.015 | [6] -0.021 | [7] 0.022 | [8] -0.016 | vemurafenib 0.011 | [9] 0.011 | barasertib 0.037 | [10] -0.028 | volasertib -0.019 | [11] -0.003 | [12] 0.043 | [13] -0.058 | saracatinib 0.025 | sotrastaurin 0.001

NPTN (UniProt Q9Y639)
inactive: ibrutinib 0.069 | [1] 0.026 | ralimetinib 0.042 | [2] -0.009 | [3] 0.007 | [4] -0.02 | [5] -0.015 | [6] 0.038 | [7] 0.004 | [8] -0.046 | vemurafenib -0.028 | [9] -0.042 | barasertib 0.007 | [10] 0.032 | volasertib -0.038 | [11] -0.017 | [12] -0.019 | [13] 0.052 | saracatinib 0.02 | sotrastaurin -0.016

NSL1 (UniProt Q96IY1)
inactive: ibrutinib -0.019 | [1] -0.002 | ralimetinib 0.003 | [2] -0.052 | [3] 0.011 | [4] -0.066 | [5] 0.023 | [6] 0.009 | [7] 0.008 | [8] 0.036 | vemurafenib -0.017 | [9] 0 | barasertib -0.06 | [10] 0.005 | volasertib 0.007 | [11] 0.048 | [12] -0.016 | [13] 0.047 | saracatinib 0.012 | sotrastaurin 0.005

OSBP (UniProt P22059)
Sequence of UniProt P22059 (P22059 whole entry, looked up): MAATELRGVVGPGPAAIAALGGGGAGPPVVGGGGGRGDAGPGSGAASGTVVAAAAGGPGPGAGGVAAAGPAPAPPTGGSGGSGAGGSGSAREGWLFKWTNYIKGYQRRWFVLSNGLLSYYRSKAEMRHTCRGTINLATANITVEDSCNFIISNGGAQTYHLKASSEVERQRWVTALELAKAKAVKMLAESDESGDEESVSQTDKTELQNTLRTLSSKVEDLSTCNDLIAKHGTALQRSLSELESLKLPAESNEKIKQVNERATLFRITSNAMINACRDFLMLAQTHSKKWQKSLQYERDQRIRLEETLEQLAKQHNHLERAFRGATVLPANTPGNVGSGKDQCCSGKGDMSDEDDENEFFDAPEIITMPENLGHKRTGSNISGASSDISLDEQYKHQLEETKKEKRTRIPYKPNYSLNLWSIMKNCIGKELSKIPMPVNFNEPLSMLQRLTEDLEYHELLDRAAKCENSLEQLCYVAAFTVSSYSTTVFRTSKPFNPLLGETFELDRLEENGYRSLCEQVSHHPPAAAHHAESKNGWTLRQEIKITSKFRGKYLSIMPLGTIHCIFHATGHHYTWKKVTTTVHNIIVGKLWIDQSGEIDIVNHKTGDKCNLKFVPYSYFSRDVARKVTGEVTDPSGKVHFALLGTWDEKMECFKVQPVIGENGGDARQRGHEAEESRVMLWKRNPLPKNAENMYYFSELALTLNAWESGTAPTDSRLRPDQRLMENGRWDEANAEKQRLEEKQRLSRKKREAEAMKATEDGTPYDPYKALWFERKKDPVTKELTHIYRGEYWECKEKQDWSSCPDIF
inactive: ibrutinib -0.007 | [1] 0.003 | ralimetinib -0.019 | [2] -0.007 | [3] -0.19 | [4] 0.018 | [5] 0.04 | [6] -0.103 | [7] 0.011 | [8] -0.003 | vemurafenib -0.052 | [9] -0.007 | barasertib -0.004 | [10] -0.076 | volasertib -0.091 | [11] 0.041 | [12] -0.045 | [13] -0.032 | saracatinib 0.011 | sotrastaurin 0.026

NGLY1 (UniProt Q96IV0)
inactive: ibrutinib 0 | [1] -0.01 | ralimetinib 0.011 | [2] -0.008 | [3] 0.03 | [4] -0.001 | [5] -0.01 | [6] -0.006 | [7] 0.017 | [8] 0 | vemurafenib 0.015 | [9] 0.01 | barasertib 0.043 | [10] -0.102 | volasertib -0.034 | [11] 0.002 | [12] 0.09 | [13] -0.02 | saracatinib 0.013 | sotrastaurin 0.024

MYCBP (UniProt Q99417)
Sequence of UniProt Q99417 (Q99417 whole entry, looked up): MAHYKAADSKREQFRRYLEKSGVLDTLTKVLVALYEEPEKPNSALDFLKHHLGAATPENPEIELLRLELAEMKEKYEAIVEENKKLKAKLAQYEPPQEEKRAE
inactive: ibrutinib 0.188 | [1] -0.009 | ralimetinib 0.021 | [2] -0.04 | [3] 0.002 | [4] -0.007 | [5] -0.017 | [6] 0.032 | [7] -0.002 | [8] -0.009 | vemurafenib -0.001 | [9] 0 | barasertib 0.16 | [10] -0.003 | volasertib 0.044 | [11] -0.007 | [13] 0.189 | saracatinib 0.021 | sotrastaurin 0.035
active: [12] -0.589

NCAPH2 (UniProt Q6IBW4)
Sequence of UniProt Q6IBW4 (Q6IBW4 whole entry, looked up): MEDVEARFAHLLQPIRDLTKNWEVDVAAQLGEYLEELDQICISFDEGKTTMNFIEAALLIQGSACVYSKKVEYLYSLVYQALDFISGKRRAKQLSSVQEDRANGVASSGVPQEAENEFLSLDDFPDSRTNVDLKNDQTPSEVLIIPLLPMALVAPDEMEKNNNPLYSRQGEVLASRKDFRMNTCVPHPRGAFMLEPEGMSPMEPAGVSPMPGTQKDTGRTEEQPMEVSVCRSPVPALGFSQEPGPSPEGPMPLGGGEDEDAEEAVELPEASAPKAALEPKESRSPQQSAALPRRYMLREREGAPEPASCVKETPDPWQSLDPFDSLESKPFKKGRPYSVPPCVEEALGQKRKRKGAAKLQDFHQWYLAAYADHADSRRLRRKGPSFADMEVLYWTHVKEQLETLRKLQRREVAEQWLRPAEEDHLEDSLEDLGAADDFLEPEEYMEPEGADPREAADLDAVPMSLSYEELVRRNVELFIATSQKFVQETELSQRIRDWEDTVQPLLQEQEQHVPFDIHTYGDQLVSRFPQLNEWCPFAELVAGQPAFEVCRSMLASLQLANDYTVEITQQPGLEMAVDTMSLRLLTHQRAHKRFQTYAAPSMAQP
inactive: ibrutinib -0.033 | [1] -0.01 | ralimetinib 0.066 | [2] -0.091 | [3] 0.028 | [4] -0.017 | [5] 0 | [6] 0.01 | [7] 0.055 | [8] 0.011 | vemurafenib -0.044 | [9] 0.027 | barasertib 0.058 | [10] 0.027 | volasertib -0.002 | [11] -0.014 | [12] -0.032 | [13] 0.02 | saracatinib 0.001 | sotrastaurin 0.03

MTA3 (UniProt Q9BTC8)
Sequence of UniProt Q9BTC8 (Q9BTC8 whole entry, looked up): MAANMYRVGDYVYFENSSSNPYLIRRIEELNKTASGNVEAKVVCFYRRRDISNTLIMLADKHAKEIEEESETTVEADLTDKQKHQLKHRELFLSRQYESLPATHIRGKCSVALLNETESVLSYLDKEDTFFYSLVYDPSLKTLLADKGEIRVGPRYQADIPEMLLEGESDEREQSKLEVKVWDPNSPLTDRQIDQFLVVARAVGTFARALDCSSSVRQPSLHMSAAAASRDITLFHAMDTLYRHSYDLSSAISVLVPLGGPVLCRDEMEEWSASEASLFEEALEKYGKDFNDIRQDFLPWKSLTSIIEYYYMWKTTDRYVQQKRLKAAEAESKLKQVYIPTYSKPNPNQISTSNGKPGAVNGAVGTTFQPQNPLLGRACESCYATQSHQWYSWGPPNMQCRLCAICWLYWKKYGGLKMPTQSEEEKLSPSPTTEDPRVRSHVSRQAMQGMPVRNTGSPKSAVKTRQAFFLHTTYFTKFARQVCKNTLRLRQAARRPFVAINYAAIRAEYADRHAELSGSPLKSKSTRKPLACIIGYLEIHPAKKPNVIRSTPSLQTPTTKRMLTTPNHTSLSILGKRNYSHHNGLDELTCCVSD
inactive: ibrutinib -0.048 | [1] -0.023 | ralimetinib 0.009 | [2] 0.062 | [3] 0.01 | [4] -0.047 | [5] 0.031 | [6] -0.053 | [7] -0.052 | [8] -0.018 | vemurafenib 0.019 | [9] 0.002 | barasertib 0.017 | [10] 0.023 | volasertib -0.022 | [11] -0.055 | [12] -0.017 | [13] -0.097 | saracatinib 0.036 | sotrastaurin -0.006

OTC (UniProt P00480)
Sequence of UniProt P00480 (P00480 whole entry, looked up): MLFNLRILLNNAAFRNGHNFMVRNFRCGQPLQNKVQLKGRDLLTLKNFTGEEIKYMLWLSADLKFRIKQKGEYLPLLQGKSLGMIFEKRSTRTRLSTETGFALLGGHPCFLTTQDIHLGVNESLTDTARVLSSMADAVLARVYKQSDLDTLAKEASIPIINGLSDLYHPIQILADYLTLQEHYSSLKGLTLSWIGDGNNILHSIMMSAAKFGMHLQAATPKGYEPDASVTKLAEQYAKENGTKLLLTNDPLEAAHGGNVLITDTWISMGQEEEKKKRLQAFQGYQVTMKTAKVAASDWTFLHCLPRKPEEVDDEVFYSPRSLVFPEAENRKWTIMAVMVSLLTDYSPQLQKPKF
inactive: ibrutinib -0.089 | [1] 0.001 | ralimetinib 0.065 | [2] -0.18 | [3] 0.017 | [4] -0.055 | [5] 0.065 | [6] 0.156 | [7] -0.034 | [8] -0.004 | vemurafenib 0.072 | [9] -0.063 | barasertib 0.063 | [10] -0.246 | volasertib 0.018 | [11] -0.035 | [12] -1.43 | [13] 0.371 | saracatinib 0.012 | sotrastaurin 0.282

OSBP2 (UniProt Q969R2)
inactive: ibrutinib 0 | [1] 0.077 | ralimetinib 0.036 | [2] -0.103 | [3] -0.223 | [4] -0.006 | [5] 0.023 | [6] 0.051 | [7] -0.011 | [8] 0 | vemurafenib -0.056 | [9] -0.014 | barasertib -0.055 | [10] 0.062 | volasertib -0.077 | [11] -0.001 | [13] 0.279 | saracatinib 0.068 | sotrastaurin 0.104
active: [12] -0.881

NF1 (UniProt P21359)
inactive: ibrutinib 0.018 | [1] 0.02 | ralimetinib 0.07 | [2] -0.03 | [3] -0.009 | [4] 0.004 | [5] -0.02 | [6] 0.041 | [7] 0.007 | [8] -0.032 | vemurafenib 0.019 | [9] 0.024 | barasertib 0.029 | [10] -0.044 | volasertib -0.048 | [11] 0.031 | [12] -0.035 | [13] -0.041 | saracatinib 0.001 | sotrastaurin -0.029

NUMBL (UniProt Q9Y6R0)
Sequence of UniProt Q9Y6R0 (Q9Y6R0 whole entry, looked up): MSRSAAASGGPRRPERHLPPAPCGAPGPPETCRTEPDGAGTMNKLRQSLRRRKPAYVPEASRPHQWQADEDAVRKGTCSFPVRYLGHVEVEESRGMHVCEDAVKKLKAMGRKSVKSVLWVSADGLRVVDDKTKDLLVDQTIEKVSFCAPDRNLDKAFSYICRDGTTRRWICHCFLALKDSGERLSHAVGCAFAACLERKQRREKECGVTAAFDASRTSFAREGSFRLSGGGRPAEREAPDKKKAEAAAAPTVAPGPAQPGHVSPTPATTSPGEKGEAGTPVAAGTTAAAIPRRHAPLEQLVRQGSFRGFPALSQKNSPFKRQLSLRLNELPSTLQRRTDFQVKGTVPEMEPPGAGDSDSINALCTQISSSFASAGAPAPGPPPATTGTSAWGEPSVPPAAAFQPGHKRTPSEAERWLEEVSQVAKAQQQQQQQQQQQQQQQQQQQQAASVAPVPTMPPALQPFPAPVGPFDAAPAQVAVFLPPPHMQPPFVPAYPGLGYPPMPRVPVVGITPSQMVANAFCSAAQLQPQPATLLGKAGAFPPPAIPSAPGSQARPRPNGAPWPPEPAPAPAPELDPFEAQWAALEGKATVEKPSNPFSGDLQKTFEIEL
inactive: ibrutinib 0.047 | [1] -0.023 | ralimetinib -0.009 | [2] 0.028 | [3] 0.07 | [4] 0.071 | [5] -0.081 | [6] 0.076 | [7] 0.058 | [8] -0.008 | vemurafenib -0.06 | [9] 0.014 | barasertib -0.005 | [10] -0.009 | volasertib -0.037 | [11] 0.189 | [12] 0.032 | [13] -0.011 | saracatinib 0.052 | sotrastaurin -0.278
